{"source": "PubChem BioAssay AID1745850", "about": "(National Center for Advancing Translational Sciences (NCATS), 2022)", "note": "Hit rate of the full screen: of about 2,100 compounds, about 260 (12%) were called active. Inconclusive results (about 58%) are left out. The call rests on the fitted dose curve; in most records, active means well fitted cell-killing curve with a large enough effect; inconclusive means small, poorly fitted or top-dose-only effect, or effect the other way; inactive means flat fitted curve, though single readings scatter. Some of the results follow. Where a call stands in place of a potency, no number is given. Potency means the concentration at half of the fitted maximal effect.", "data": [{"assay": "Viability Counterscreen for Confirmatory qHTS for Inhibitors of ATXN expression; further: nearly all actives have a fitted effect of over 50% in size", "settings": "HEK-293 ATXN2-luc cells viability, CellTiter-Fluor, 24 h", "summary_of_the_method": "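Luminescence read-out (SteadyGlo, 5 min) followed a 30 min Gly-Phe-AFC (25 uM final) viability fluorescence read. ATXN2-luciferase reporter cells were exposed 24 h to a dilution series. Medium-only wells served as the 100% inhibition reference.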", "values": [{"smiles": "CCOC(=O)C1CCN(c2ncnc3c2cnn3-c2ccc(Cl)cc2)CC1", "Potency": "inactive"}, {"smiles": "CN(C)c1ccc(C(=O)N/N=C/c2cc(Br)cc(Br)c2O)cc1", "Potency": "inactive"}, {"smiles": "CCN(CC)CCC(c1ccc2c(c1)OCO2)c1c(OC)cc(OC)c2c(-c3ccccc3)cc(=O)oc12", "note": "(stereo not given)", "Potency": "20 µM (active)"}, {"smiles": "NC(=O)c1c(NC(=O)c2ccc(S(=O)(=O)N3CCOCC3)cc2)sc2c1CCCCC2", "Potency": "inactive"}, {"smiles": "NCCCCCc1nnc(SCc2ccccc2Cl)o1", "Potency": "inactive"}, {"smiles": "CCn1c(C)cc(C(=O)CN2C(=O)c3ccccc3S2(=O)=O)c1C", "Potency": "inactive"}, {"smiles": "Cc1ccc(S(=O)(=O)N2CCc3ccccc3CC2)cc1", "Potency": "inactive"}, {"smiles": "Cc1cc(N2CCN(c3nc(-c4ccccc4)cs3)CC2)c2ccccc2n1", "Potency": "inactive"}, {"smiles": "CCC(C)(C)c1ccc(OCCCC[n+]2ccccc2)c(C(C)(C)CC)c1", "Potency": "inactive"}, {"smiles": "O=C(Nc1cccc(S(=O)(=O)N2CCOCC2)c1)c1ccc2c(=O)n3c(nc2c1)CCCCC3", "Potency": "inactive"}, {"smiles": "Nc1cccc2nc3ccccc3cc12", "Potency": "inactive"}, {"smiles": "CCOC(=O)Oc1c(OC)cc(C(=O)O[C@@H]2C[C@@H]3CN4CCc5c([nH]c6cc(OC)ccc56)[C@H]4C[C@@H]3[C@H](C(=O)OC)[C@H]2OC)cc1OC", "Potency": "inactive"}, {"smiles": "CCOC(=O)c1c(-n2cccc2)sc2c1CCCC2=O", "Potency": "inactive"}, {"smiles": "NS(=O)(=O)c1ccc(NC(=O)COC(=O)c2c3c(nc4ccccc24)/C(=C\\c2ccc4c(c2)OCO4)CCC3)cc1", "Potency": "inactive"}, {"smiles": "C/C(=N\\NC(=O)CSCc1ccc([N+](=O)[O-])cc1)c1ccccc1O", "Potency": "inactive"}, {"smiles": "CN(C)c1ccc2c(c1)OC(N)=C(C#N)C2c1cccc(F)c1", "note": "(stereo not given)", "Potency": "inactive"}, {"smiles": "COC(=O)[C@H]1C[C@H](OC(=O)NC2CC2)[C@@]2(O)CN(S(=O)(=O)c3ccc(C)cc3)CC2[C@H]1C(=O)OC", "note": "(stereo not given in full)", "Potency": "inactive"}, {"smiles": "CCCCC(=O)OCC(=O)C1(O)Cc2c(O)c3c(c(O)c2C(OC2CC(NC(=O)C(F)(F)F)C(O)C(C)O2)C1)C(=O)c1c(OC)cccc1C3=O", "note": "(stereo not given)", "Potency": "15.8 µM (active)"}, {"smiles": "Cc1ccc(SCCC(=O)N/N=C/c2ccccc2O)cc1", "Potency": "inactive"}, {"smiles": "CC[n+]1c(C=C2C=C(C)OC(C)=C2)sc2ccccc21", "Potency": "11.2 µM (active)"}, {"smiles": "CCCCC/C=C/C1=CC(=O)C[C@H](c2ccc(OC)c(OC)c2)C1", "Potency": "inactive"}, {"smiles": "Cc1ccc(CN(C)C(=O)CN2C(=O)NC(c3ccccc3)(c3ccccc3)C2=O)c(C)c1", "Potency": "inactive"}, {"smiles": "O=C(CNS(=O)(=O)c1ccc([N+](=O)[O-])cc1)N/N=C/c1ccc(O)cc1O", "Potency": "inactive"}, {"smiles": "Cc1c(C(=O)N2c3ccccc3Sc3ccccc32)cccc1[N+](=O)[O-]", "Potency": "inactive"}, {"smiles": "COc1ccc(C(NC(C)=O)c2cc(Cl)c3cccnc3c2O)cc1OC", "note": "(stereo not given)", "Potency": "10 µM (active)"}, {"smiles": "O=c1cc(C(F)(F)F)[nH]c2ccc(C(F)(F)F)cc12", "Potency": "inactive"}, {"smiles": "CC(=O)Nc1ccc(Nc2c3ccccc3nc3ccccc23)cc1", "Potency": "17.8 µM (active)"}, {"smiles": "Oc1c(C(c2ccccn2)N2CCC(Cc3ccccc3)CC2)cc(Cl)c2cccnc12", "note": "(stereo not given)", "Potency": "25.1 µM (active)"}, {"smiles": "CCCCC(=O)NC(c1ccc(Cl)cc1Cl)c1ccc2cccnc2c1O", "note": "(stereo not given)", "Potency": "inactive"}, {"smiles": "O=C(CSCC(=O)Nc1ccccc1)N/N=C/c1c(O)ccc2ccccc12", "Potency": "inactive"}, {"smiles": "O=[N+]([O-])c1ccc(C[n+]2cccc3ccc4cccnc4c32)cc1", "Potency": "inactive"}, {"smiles": "CCC(=O)NC(c1ccc(Cl)cc1Cl)c1ccc2cccnc2c1O", "note": "(stereo not given)", "Potency": "7.94 µM (active)"}, {"smiles": "O=C(COc1ccc(F)cc1)N/N=C/c1cccc2cccnc12", "Potency": "inactive"}, {"smiles": "Cc1ccc2nc(-c3ccccc3)nn2c1", "Potency": "inactive"}, {"smiles": "Cc1sc2nc(CN3CCCC3)nc(N3CCC(C(N)=O)CC3)c2c1C", "Potency": "inactive"}, {"smiles": "Cc1nc(-c2cccc(NC(=O)c3cccc(S(=O)(=O)N4CCCC4)c3)c2)cs1", "Potency": "28.2 µM (active)"}, {"smiles": "O=C(Nc1ccc2c(c1)CCC2)C1CCN(c2c3c(nc4ncnn24)CCC3)CC1", "Potency": "inactive"}, {"smiles": "COc1cc(C(=O)N/N=C(\\Cc2ncc[nH]2)c2ccccc2)cc(OC)c1OC", "Potency": "inactive"}, {"smiles": "Cc1ccnc(NC(=O)CCCc2c[nH]c3ccccc23)c1", "Potency": "inactive"}, {"smiles": "COc1cc(-c2nnc(SCC(=O)N(Cc3ccccc3)C(C)(C)C)o2)cc(OC)c1OC", "Potency": "inactive"}, {"smiles": "CC[C@@H]1C(c2cccc(Cl)c2)=NN(c2ccc(Br)cc2)[C@H]1C(=O)N1CCOC1=O", "Potency": "inactive"}, {"smiles": "CC(SC(C)C(=O)NN=Cc1cccc(Cl)c1)C(=O)NN=Cc1cccc(Cl)c1", "note": "(stereo not given)", "Potency": "inactive"}, {"smiles": "COc1ccc2nc(C)c3c(c2c1)OC(C(C)(Cl)Br)C3", "note": "(stereo not given)", "Potency": "inactive"}, {"smiles": "Nc1c(C(=O)NCc2ccccc2)c2nc3ccccc3nc2n1-c1ccc2c(c1)OCO2", "Potency": "inactive"}, {"smiles": "COc1ccc(OC)c(NC(=O)CSc2nnnn2-c2ccc3c(c2)OCO3)c1", "Potency": "inactive"}, {"smiles": "c1ccc(Cn2c(-c3ccccc3)c[n+]3c2SCCC3)cc1", "Potency": "inactive"}, {"smiles": "N#CCc1nc2ccccc2c(=O)[nH]1", "Potency": "inactive"}, {"smiles": "Cn1nnnc1Sc1ncnc2scc(Br)c12", "Potency": "20 µM (active)"}, {"smiles": "Cc1cc(NCc2ccccn2)n2nc(C)c(-c3ccc(Cl)cc3)c2n1", "Potency": "14.1 µM (active)"}, {"smiles": "CCOc1ccc(CCNC(=O)c2ccc(OCc3c(C)noc3C)cc2)cc1OCC", "Potency": "inactive"}, {"smiles": "CCc1ccc(CNC(=O)C2CCN(c3nnc(C)c4c(C)n(-c5ccc(C)cc5)nc34)CC2)cc1", "Potency": "20 µM (active)"}, {"smiles": "COc1ccc2[nH]c3c(N4CCC(O)(c5cccc(C(F)(F)F)c5)CC4)ncnc3c2c1", "Potency": "3.16 µM (active)"}, {"smiles": "O=C(NCC(=O)N1CC(O)CC1C(=O)N1CCCC1C(=O)OCc1ccccc1)OCc1ccccc1", "note": "(stereo not given)", "Potency": "inactive"}, {"smiles": "CCc1nc2ccc(C(=O)N(C)Cc3ccccc3)cn2c1N(C)Cc1ccc(OC)cc1", "Potency": "inactive"}, {"smiles": "O=c1cc(N2CCN(c3ccccc3)CC2)[nH]c(=O)n1C1CCCCC1", "Potency": "inactive"}, {"smiles": "NNC(=O)c1sc2cc(C(F)(F)F)cnc2c1-c1cccs1", "Potency": "inactive"}, {"smiles": "CCN(CC)CCn1nc2c3c(cccc3c1=O)-c1ccccc1-2", "Potency": "14.1 µM (active)"}, {"smiles": "COc1ccc(/C=N/Nc2cc(N3CCCC3)nc(N3CCCC3)n2)cc1", "Potency": "3.16 µM (active)"}, {"smiles": "Cc1cc(O)c(C(C)C)cc1N=Cc1ccc(N(C)C)cc1", "Potency": "inactive"}, {"smiles": "CC(=O)Oc1c(Br)cc(N(C(C)=O)S(=O)(=O)c2ccccc2)c2ccccc12", "Potency": "28.2 µM (active)"}, {"smiles": "NC(Cc1ccc(Cl)cc1)c1csc(Nc2nccc(C(F)(F)F)n2)n1", "note": "(stereo not given)", "Potency": "28.2 µM (active)"}, {"smiles": "COc1ccc(C(NC(C)=O)c2cc(Cl)c3cccnc3c2O)cc1", "note": "(stereo not given)", "Potency": "8.91 µM (active)"}, {"smiles": "NS(=O)(=O)c1ccc(N2N=C(c3ccc(Br)cc3)CC2c2ccc(F)cc2)cc1", "note": "(stereo not given)", "Potency": "inactive"}, {"smiles": "CSCC[C@H](NC(=O)OC(C)(C)C)C(=O)N/N=C/c1cccc2cccnc12", "Potency": "inactive"}, {"smiles": "COc1cc(N)ccc1Nc1c2ccccc2nc2ccccc12", "Potency": "31.6 µM (active)"}]}]}
